Source: PubChem BioAssay
HCMV inh – qHTS Assay for inhibitors of the human cytomegalovirus (HCMV). HFF cells, HCMV-luciferase reporter, 72 h; stronger effect = lower value. activity change, negative = inhibition, % at 57.5 µM. actives 4.5% (n = 410,000); in the data active = activity change below about -60%; inconclusive = no clear call, values can overlap the other calls; inactive = above about -39%; note: % is set by controls: 0 for no effect and ±100 for the full control effect
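Compounds were evaluated in HFFs infected with an HCMV luciferase reporter virus (MOI 1 PFU/cell). Luciferase in lysates collected 72 h post infection served as the replication measure.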
Pf growth 48h – Primary qHTS for delayed death inhibitors of the malarial parasite plastid, 48 hour incubation. AID 504832, 2011. Potency, µM (top dose mostly 28.7 µM), inactives show at the top dose activity change, negative = inhibition, hits mostly inhibitors. actives 5.9% (n = 310,000). P. falciparum luciferase growth in erythrocytes, 48 h; note: potency is the fitted concentration of half-maximal effect; % is set by controls: 0 for no effect and ±100 for the full control effect
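Erythrocytes infected with P. falciparum carrying an integrated firefly luciferase reporter (2% hematocrit, 0.1% parasitemia final) were exposed to compounds in RPMI 1640 with 0.5% Albumax at 37 C, 5% CO2. Growth inhibition was scored as reduced luminescence.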
Pf growth 96h – Primary qHTS for delayed death inhibitors of the malarial parasite plastid, 96 hour incubation; AID 504834, 2011; Potency, µM (doses to about 28.7 µM), inactives show at the highest dose activity change, negative = inhibition, hits mostly inhibitors; P. falciparum luciferase reporter growth, 96 h; actives 6.9% (n = 320,000); note: potency is the fitted concentration of half-maximal effect; % is set by controls: 0 for no effect and ±100 for the full control effect
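Infected RBCs, 2% Hct / 0.05% parasitemia final; luciferase-reporter P. falciparum; cpd 96 h, 37 C, 5% CO2; luciferase detection reagent; luminescence.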
CHX counter – Cycloheximide Counterscreen for Small Molecule Inhibitors of Shiga Toxin; cell reporter, cycloheximide protein synthesis inhibition counterscreen; max response, %; actives 12% (n = 300,000); in the data active = max response mostly above about 13%, no sharp cut-off; inactive = mostly below about 14%; note: read at 38.3 µM for the half of the compounds with a filed dose; 0% is about no effect
Shiga inhibitor – A qHTS for Small Molecule Inhibitors of Shiga Toxin. Vero cells, Shiga toxin protein synthesis inhibition reporter. inhibition, % at 38.7 µM. actives 9.2% (n = 290,000); in the data active = inhibition mostly above about 28%, no sharp cut-off; inactive = mostly below about 43%; note: 0% is about no effect
Starred values were filed as active, the others as inactive; i = inactive; ? = inconclusive; . = no result shown; + = active, no number; ! = not confirmed by another sample. Hits are enriched below; roughly 20% of the tested compounds scored in any of these assays. Unless noted, calls come from the whole dose curve; as a rule, active = well fitted inhibition curve with a large enough effect; inconclusive = small, poorly fitted or top-dose-only effect, or another doubt; inactive = no such curve, though single readings can be large or run the other way.

SMILES | HCMV inh | Pf growth 48h | Pf growth 96h | CHX counter | Shiga inhibitor
COc1ccccc1NC(=O)C1=C(C)Nc2nc(SC)nn2C1c1ccccc1Cl (centres undefined) | 7.8 | . | . | . | .
O=C(Nc1ccc(CN2CCS(=O)(=O)CC2)cc1)c1ccc(F)cc1 | 26.0 | 36.0% | 10.7% | 5.2 | 11.7
O=C(Nc1ccccc1F)c1ccc(CN2CCc3ccccc3C2)cc1 | ? | 4.9% | -3.3% | 19.6* | 27.0
O=C(CCSCc1cccc(Cl)c1)NCCC1=CCCCC1 | -29.3 | -0.2% | -26.9% | -2.6 | -7.1
CC(=O)Nc1cccc(NC(=O)CSc2nccn2Cc2ccco2)c1 | -70.4*! | 15.2% | ? | 21.0 | -1.0
Cc1cccc2nc(CSc3nc4ccccc4o3)cn12 | -18.0 | 89.9% | 77.3% | 49.3* | +
Cc1cccn2cc(-c3cccc(NC(=O)C(C)C)c3)nc12 | 4.6 | . | . | . | .
COc1ccc(/C=N/NC(=O)c2ccccc2O)cc1Cn1cc([N+](=O)[O-])cn1 | -11.4 | 35.1% | 59.5% | 23.6* | 38.6
COc1ccc(CN(C)C(=O)C2CC(=O)N(c3ccc4c(c3)OCCO4)C2)c(OC)c1 (centres undefined) | 0.0 | ? | 6.57µM* | . | .
CCC(C)n1cnc2c(c1=O)c1nc3ccccc3nc1n2Cc1ccc(OC)cc1 (centres undefined) | -75.2* | ? | ? | -2.4 | -12.3
COc1ccccc1C(=O)ON=C1c2ccccc2-c2ccccc21 | -4.9 | 3.5% | 1.65µM* | 18.9* | 28.8
COC(=O)C(Cc1c[nH]c2ccccc12)NC(=O)c1ccccc1Br (centres undefined) | 73.1 | -142.6% | 0.0% | 8.1 | 54.5
CC(C)CCOc1ccc(CO[C@@H]2[C@H]3OC(C)(C)O[C@H]3O[C@@H]2C(O)CO)cc1 (some centres undefined) | -1.8 | ? | -0.5% | -0.4 | -13.7
CCCCN(C)CCNC(=O)c1cn(C)c(=O)c2c1c1ccccc1n2C | 14.9 | -24.1% | 32.0% | -2.1 | 5.7
NC1=NC[C@@H](Cc2ccc(O)cc2)N1CCCCC1CCCCC1 | -36.5 | 1.85µM* | 1.17µM* | -4.7 | -1.8
O=C(/C=C/Nc1ccc(F)c(Cl)c1)c1ccccc1 | 97.7 | 189.5% | 330.1% | 44.3* | 59.0*
C/C(=N\NC(=O)CSCc1ccc(Cl)cc1)c1ccc(NC(=O)c2ccccc2)cc1 | -7.0 | . | 63.9% | 23.0* | 20.6
CCOC(=O)N1CCN(C(=O)C(=O)N/N=C/c2ccc(OC)cc2OC)CC1 | 17.1 | -5.2% | 4.8% | -2.2 | 2.6
O=C(NCCc1nc(-c2ccccc2)no1)c1ccco1 | 11.7 | . | . | . | .
Cc1cccc2c(C(=O)Nc3ccc(Br)cc3)cc(-c3ccccn3)nc12 | -32.4 | 13.8% | ? | 15.2 | -8.0
Cc1c(Cl)cccc1NC(c1ccc(F)cc1)c1nnc(-c2ccccc2)o1 (centres undefined) | 19.7 | . | . | . | .
O=C1NC(=S)N/C1=C/c1cccc2ccccc12 | 3.0 | 30.5% | 0.0% | 29.4* | 89.1*
CN(C)Cc1cc(CCNC(=O)c2ccc(Cl)cc2)ccc1O | 64.1 | ? | 50.6% | 2.0 | 2.0
O=C(c1ccc(Br)cc1)c1cc2ccc(O)cc2oc1=O | ? | 20.6% | 8.0% | 10.3 | 25.0
CCOc1ccc(C(=O)/C=C/Nc2ccc(S(=O)(=O)Nc3onc(C)c3C)cc2)cc1 | 33.7 | 37.4% | 2.2% | 19.9* | 85.3*
SMILES | HCMV inh | Pf growth 48h | Pf growth 96h | CHX counter | Shiga inhibitor
CCn1cc(CN2CCC(n3nccc3NC(=O)Cc3ccccc3)CC2)cn1 | -36.1 | -7.5% | 10.4µM* | -2.9 | -5.3
Cc1cccc(NS(=O)(=O)c2cc([N+](=O)[O-])ccc2C)n1 | 25.3 | 3.8% | -3.2% | -1.2 | -13.3
CS(=O)(=O)N1CCN(c2ccccc2NC(=O)C(c2ccccc2)c2ccccc2)CC1 | -26.7 | 10.4µM* | . | -0.4 | -22.5
Cc1cccc(CNC(=O)c2cnc3c(-c4cccc(C)c4)c(C)nn3c2C)c1 | -34.3 | . | . | . | .
CCc1c(C)nc(N)n2c(SCC(=O)N3CCN(c4ccccc4OC)CC3)nnc12 | . | 16.0% | 29.5% | -3.6 | -18.1
CC(C)c1ccc(NC(=O)Cn2nnc(C(=O)NCc3ccc4c(c3)OCO4)c2N)cc1 | ? | -17.0% | 9.28µM* | 12.0 | 0.8
O=C(NCCN1CCOCC1)c1ccc(-c2ccccc2)cc1 | -23.2 | 28.9% | 35.1% | 24.6* | 37.9
COCCCN1C(=O)c2ccc(C(=O)OCC(=O)NCc3cccc(OC)c3)cc2C1=O | 0.0 | 12.6% | -6.1% | . | .
COc1ccc(CCN2CC(C(=O)NCc3ccc(F)cc3)CC2=O)cc1OC (centres undefined) | 8.4 | 5.6% | 6.5% | 1.7 | -5.6
COC(=O)c1ccc(NC(=O)C2C3C=CC(O3)C2C(=O)O)cc1 (centres undefined) | 19.4 | 33.2% | -19.3% | 19.6* | 29.7*
Cn1nnnc1SCc1ccc(CSc2nnnn2C)cc1 | -2.0 | -3.2% | -17.2% | -3.5 | 11.4
COc1cccc(OC)c1C(=O)NC(=O)Nc1c(C)cccc1C | -29.9 | . | 0.0% | -2.5 | -8.6
COc1cccc(COC(=O)C2CC(=O)N(Cc3ccco3)C2)c1OC (centres undefined) | 8.3 | 9.8% | 39.4% | 9.9 | -4.9
CN1CCCC(OC(=O)c2ccc(Cl)cc2)C1 (centres undefined) | 43.1 | -11.2% | -6.3% | -1.5 | -2.2
COc1ccc(S(=O)(=O)N2CCN(CC(=O)NC3CCCC3)CC2)cc1 | 9.1 | -7.2% | ? | -2.1 | -5.5
Clc1cc(Br)ccc1OCCCn1ccnc1 | 18.1 | ? | ? | -1.9 | 29.0
Cc1nc(N2CCOCC2)nc(OC(C)C)c1[N+](=O)[O-] | 12.5 | 7.5% | 21.3% | -2.1 | -11.7
Cc1ccccc1NC(=O)c1cccc(N2C(=O)C3C4CC(C(Br)C4Br)C3C2=O)c1 (centres undefined) | 34.0 | -24.8% | 9.28µM* | -1.1 | -9.5
CCOC(=O)c1ccc(NC(=O)CN2C(=O)CSCC2=O)cc1 | -28.4 | 18.2% | 44.2% | 10.1 | -10.3
COc1cc2c(cc1OC)C(C(=O)Nc1cccc(C)n1)C(c1cccnc1)N(C)C2=O (centres undefined) | -28.8 | -0.8% | 17.7% | -2.9 | -16.1
Cc1ccc2c(c1)CCCN2CC(=O)Nc1cc(S(=O)(=O)N2CCCC2)ccc1Cl | 1.5 | 10.4µM* | 4.65µM* | . | .
COc1ccc2oc(=O)c(C(=O)Oc3ccc(NC(C)=O)cc3)cc2c1 | -24.8 | 1.8% | ? | -0.4 | 23.6
CCn1nc(C)c2c(-c3ccccc3)cc(=O)n(C(C)C(=O)Nc3ccc(OC)c(OC)c3)c21 (centres undefined) | 2.2 | . | . | . | .
NCC(=O)N1CCC(C(=O)N[C@@H](Cc2c[nH]c3ccccc23)C(=O)O)CC1 | -20.7 | 29.7% | 29.0% | -1.3 | -7.7
CCN(CC)CCNc1c2c(c(C#N)c3nc4ccccc4n13)CCCC2 | 39.2 | 10.4µM* | . | -3.0 | -8.6
O=C(CN1CCCCC1)N1c2ccccc2CCc2ccccc21 | -13.9 | . | ? | -7.0 | -7.9
O=C(Nc1ccc(CN2CCOCC2)cc1)c1ccc(F)cc1 | 95.8 | 64.9% | 106.8% | 28.5* | 59.6*
c1ccc2oc(SCc3cn4ccccc4n3)nc2c1 | 44.3 | 96.9% | -18.5% | 52.5* | 65.1*
COc1ccc(NC(=O)CSCC(=O)Nc2sccc2C#N)cc1 | 0.0 | -3.9% | 3.7% | . | .
